Sm TGR inh: qHTS Assay for the Inhibitors of Schistosoma Mansoni Peroxiredoxins | Schistosoma mansoni thioredoxin glutathione reductase (TGR), Q962Y6 | purified TGR, DTNB reduction, TNB absorbance 405 nm | actives 3% (n = 360,000) | AID 485364, 2010 | Potency, µM (series often up to 114 µM), without a hit: at the top dose activity change, negative = inhibition, actives largely listed as inhibitors; also: nearly all actives have a fitted effect of over 60% in size
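First, TGR (20 nM dispensed) and NADPH were mixed with compound. Second, a 15 min room-temperature incubation followed. Third, further NADPH and then DTNB were added to start the reaction. Finally, TNB absorbance was monitored kinetically.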
FMDV inh: High Throughput Screening for Foot and Mouth Disease Virus Antivirals; FMDV antiviral cell-based qHTS; Potency, µM (highest dose often 57.9 µM), without a hit: at the highest dose activity change, negative = inhibition, usual class: inhibitors; actives 1.2% (n = 410,000); AID 1159524, 2015; calls by dose curve; tested in HEK293T cells; also: read-out not given here; nearly all actives have a fitted effect of over 45% in size
AMA1 RON2 block: qHTS for Inhibitors of AMA1-RON; Towards Development of Antimalarial Drug Lead: Primary Screen. Plasmodium falciparum AMA1 (3D7) - RON2 peptide interaction. AlphaScreen AMA1-biotinylated RON2 peptide binding. Potency, µM (doses to about 58.2 µM), for the others: top-dose activity change, negative = inhibition, usual class: inhibitors. actives 0.2% (n = 360,000). AID 720542, 2013;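 also: 0% = vehicle wells and -100% = peptide control; nearly all actives have a fitted effect of over 45% in size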
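AMA1 (3D7) with his tag at 25 nM final met compounds first, then biotinylated RON2 peptide at 25 nM; detection used donor plus acceptor beads, 10 µg/mL apiece, read by AlphaScreen after 30 min at room temperature.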
AmpC no deterg: qHTS Inhibitors of AmpC Beta-Lactamase (assay without detergent); AID 485341, 2010; AmpC nitrocefin hydrolysis, absorbance 480 nm, 0.0001% Triton; P00811; actives 0.52% (n = 330,000); Potency, µM (doses to about 57.1 µM), without a hit: at the top dose activity change, negative = inhibition, actives largely listed as inhibitors;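 also: plate controls were no compound for no effect and no enzyme for full effect; nearly all actives have a fitted effect of over 20% in size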
Target sequence (P00811 whole entry, looked up): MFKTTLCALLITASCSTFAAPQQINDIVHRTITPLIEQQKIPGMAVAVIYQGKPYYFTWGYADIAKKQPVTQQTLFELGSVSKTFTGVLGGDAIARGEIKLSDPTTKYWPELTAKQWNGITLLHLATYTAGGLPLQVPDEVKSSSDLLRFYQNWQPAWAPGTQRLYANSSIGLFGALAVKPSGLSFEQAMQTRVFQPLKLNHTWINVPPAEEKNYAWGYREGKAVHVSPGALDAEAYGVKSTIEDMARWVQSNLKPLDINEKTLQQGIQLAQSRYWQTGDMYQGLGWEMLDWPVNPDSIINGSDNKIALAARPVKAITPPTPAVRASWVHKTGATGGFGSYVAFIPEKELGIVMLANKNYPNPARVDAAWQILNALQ
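20 mM phosphate pH 7.0 + 0.01% (detergent screen) or 0.0001% Triton X-100; 5.3 nM AmpC reagent; cpd preinc 15 min RT; nitrocefin (800 uM stock) to start; A480 q20 s × 4 min; Activity was normalised to no-enzyme and no-compound control wells.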
AmpC inh detg: qHTS Inhibitors of AmpC Beta-Lactamase (assay with detergent) | P00811 | AmpC hydrolysis of nitrocefin, absorbance 480 nm, 0.01% Triton | Potency, µM (top dose mostly 114 µM), for the others: top-dose activity change, negative = inhibition, usual class: inhibitors | actives 0.041% (n = 370,000) | AID 485294, 2010;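 also: 0% = no-compound wells and -100% = no-enzyme wells; nearly all actives have a fitted effect of over 25% in size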
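20 mM phosphate pH 7.0 + 0.01% (detergent screen) or 0.0001% Triton X-100; 5.3 nM AmpC reagent; cpd preinc 15 min RT; nitrocefin (800 uM stock) to start; A480 q20 s × 4 min; Activity was normalised to no-enzyme and no-compound control wells.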
* hit, by the source's call; u = inconclusive; x = not tested or not shown. Only some compounds are listed: those with a hit (about 4.1% of all), similar ones and a draw of the others. Unless noted, calls follow the shape of the dose curve; as a rule, active = well fitted curve in the direction sought with a large enough effect; inconclusive = small, poorly fitted or top-dose-only effect, or another doubt; inactive = no such curve, though single readings can be large; an effect the other way counts as inactive or inconclusive. Unless noted, % is scaled to controls: 0 for no effect and ±100 for the full control effect; potency is read from the fitted curve at half-maximal effect.

SMILES | Sm TGR inh | FMDV inh | AMA1 RON2 block | AmpC no deterg | AmpC inh detg
CC1(C(=O)NC2CCCCC2)CCC(=O)N1Cc1cccnc1 (stereo not given) | -6% | 7% | -1% | -4% | u
O=[N+]([O-])/C=C/c1cn(Cc2ccc(F)cc2)c2ccccc12 | -14% | u | -23% | 18µM* | u
CCOC(=O)c1c(NC(=O)C2=C(C)NC(=S)NC2c2ccc(CC)cc2)sc(C)c1C (stereo not given) | -3% | x | x | 13µM* | -11%
CCOC(=O)[C@]12Cc3cc4ccccc4cc3[C@H]1N(Cc1ccccc1)C(=O)c1cc(OC)ccc12 | x | 7.9µM* | -17% | x | x
CCCc1nc2oc3cc(OC)ccc3c(=O)c2c(=O)n1Cc1ccco1 | 40µM* | -22% | -6% | -22% | -9%
Cc1cc2cc(C(c3nnnn3CC3CCCO3)N3CCCc4ccccc43)c(=O)[nH]c2cc1C (stereo not given) | u | -15% | 3% | -11% | 9%
COc1ccc(OC)c(CNC(=O)c2ccc3nc(C(C)C)oc3c2)c1 | -5% | 10% | x | x | -4%
CCOc1ccc(CCNC(=O)c2ccc3nc(N4CCOCC4)sc3c2)cc1OCC | 1% | 14µM* | 1% | -1% | 3%
Cc1ccc(C2C(=O)c3ccccc3C2=O)cc1 | 1% | 13% | -4% | -24% | 2%
COc1cccc(N2CCN(C(=O)c3cc4c(=O)n(Cc5ccco5)ccc4nc3C)CC2)c1 | 10µM* | -17% | x | x | 5%
O=C(C=P(c1ccccc1)(c1ccccc1)c1ccccc1)c1ccccc1-c1ccccc1C(=O)C=P(c1ccccc1)(c1ccccc1)c1ccccc1 | x | 20µM* | u | x | x
Cn1c(=O)[nH]c(=O)c2c1nc(Br)n2CCC(=O)c1ccccc1 | 13µM* | 0% | 1% | -20% | -3%
COC(CN(C)C(C(=O)NC1CCCCC1)c1ccccc1)OC (stereo not given) | u | 11% | 5% | -4% | 2%
O=C1c2ccccc2S(=O)(=O)c2cc(C(=O)N3CCN(c4ccccc4)CC3)ccc21 | x | -12% | -29% | x | x
COc1ccc(/C(O)=C2/C(=O)C(=O)N(CCN(C)C)C2c2ccc(OC)c(OC)c2)c(C)c1 (stereo not given) | 40µM* | -14% | 5% | -19% | -19%
CCC(CC)c1nn2c(=O)cc(COc3ccc(NC(=O)c4ccc(C)cc4)cc3)nc2s1 | 1% | -23% | x | x | 12%
COc1ccc(N2C(=O)CC(N3CCC(O)(c4ccc(Cl)cc4)CC3)C2=O)cc1 (stereo not given) | 50µM* | -21% | -2% | -7% | 2%
CCNc1ncc2nc(CCc3ccccc3)c(=O)n(C)c2n1 | x | 26% | x | x | x
COc1ccc(-c2ccc(CCC(=O)O)n2CC(=O)Nc2cccc(OC)c2)cc1 | u | -13% | 0% | -33% | 3%
COc1cccc(NC(=O)c2nnn(Cc3ccc(OC)c(Br)c3)c2N)c1 | -2% | 4% | x | x | u
C/C(=C\c1ccc2c(c1)OCO2)C1Nc2cccc3cccc(c23)N1 | 20µM* | 7% | x | -6% | 6%
CCc1cc(C(=O)NCC2Cc3cc(C)cc(-c4cc(C(C)=O)ccc4F)c3O2)n(C)n1 (stereo not given) | x | -24% | x | x | x
CC(C)c1ccc(NC(=O)C2CCCN(S(=O)(=O)c3cccc4cccnc34)C2)cc1 (stereo not given) | -1% | u | x | x | 6%
CC(C)(C)C1CCc2c(sc(NC(=O)C3c4ccccc4Oc4ccccc43)c2C(N)=O)C1 (stereo not given) | -2% | -8% | x | x | 25%
O=c1cnc2cnc(Nc3ccccc3)nc2n1CCc1ccccc1 | x | -13% | x | x | x
SMILES | Sm TGR inh | FMDV inh | AMA1 RON2 block | AmpC no deterg | AmpC inh detg
CCc1ccccc1N1C(=O)CC(N2CCc3ccccc32)C1=O (stereo not given) | x | -9% | -14% | -4% | -1%
C#Cc1cccc(C(=O)NCc2nc(-c3ccccc3NC(=O)C3CCCO3)oc2C)c1 (stereo not given) | x | -7% | x | x | x
CC(O)C(NS(=O)(=O)c1ccc(Cl)cc1)C(=O)OCC(=O)c1c[nH]c2ccccc12 (stereo not given) | x | 16µM* | -13% | 23% | 1%
COc1ccc(CN(C)Cc2c(O)ccc3ccccc23)cc1 | 3.2µM* | -10% | 2% | -32% | 4%
Cc1ccc(CN2CCN(Cc3nc4ccccc4nc3C)CC2CCO)cc1 (stereo not given) | 32µM* | -21% | -2% | 80% | -2%
O=C(NC1(C(F)(F)F)NC(=O)N(Cc2ccco2)C1=O)c1cccnc1 (stereo not given) | 35µM* | 0% | -4% | -23% | 1%
COc1ccccc1NC(=O)C1=C(C)Nc2ncnn2C1c1ccc[nH]1 (stereo not given) | 40µM* | -12% | x | x | 15%
COc1ccc(-c2nc3cc(NC(=O)Cc4ccc(Cl)cc4)ccc3o2)cc1OC | -1% | -20% | x | x | -3%
O=c1ccc(-c2ccc(S(=O)(=O)Nc3ccccc3Cl)o2)n[nH]1 | 40µM* | 4% | 1% | -13% | 3%
COc1ccc(C(N)CCc2ccco2)cc1 (stereo not given) | -17% | 4% | -18% | 9% | 5%
CCCCCN1C(=O)c2cc(OC)ccc2[C@@]2(C(=O)OCC)Cc3cc(Cl)ccc3[C@@H]12 | x | 7.9µM* | 1% | x | x
Oc1ccc(Cl)cc1C=Nc1ccc(Br)cc1 | -22% | -9% | 1% | -25% | 2%
Cc1ncc(CO)c(/C=N/NC(=O)c2ccc(Br)cc2)c1O | -12% | x | x | -41% | -21%
COc1cccc(-n2nnnc2SCC(=O)NCc2ccco2)c1 | 50µM* | 0% | -5% | -11% | 1%
COc1cc(C(=O)CC2(O)C(=O)N(Cc3ccccc3Cl)c3ccccc32)cc(OC)c1OC (stereo not given) | 2% | -12% | x | x | 3%
O=C(NCc1ccco1)c1cc(-c2ccccc2)nc2ccccc12 | 31% | u | 7% | -22% | -14%
COc1cccc(NC(=O)C2CCC(CNS(=O)(=O)c3csc(C(N)=O)c3)CC2)c1 (stereo not given) | 8% | -1% | x | x | -1%
Cc1ccc(CNC(=O)C(C)n2c(=O)cc(-c3ccccc3)c3c(C)nn(C)c32)cc1 (stereo not given) | 3% | -21% | x | x | 0%
COc1ccc(C2C3=C(CC(C)(C)CC3=O)Oc3ncn(CC(C)C)c(=N)c32)cc1 (stereo not given) | 11% | -29% | -6% | 135% | 3%
CC1CN(CC(=O)NCC2(N3CCOCC3)CCCC2)Cc2cc(Cl)ccc2O1 (stereo not given) | x | -4% | x | x | x
O=C(C1=C[C@@H](c2csc3ccccc23)C[C@@H](OCc2ccc(CO)cc2)O1)N1CCN(Cc2ccccc2)CC1 | 35µM* | -27% | -27% | 77% | 8%
CCC1C(=O)NCCN1Cc1ccc2c(c1)CN(Cc1ccc(OC)c(OC)c1)CCO2 (stereo not given) | x | -17% | x | x | x

Screens deposited in PubChem by National Center for Advancing Translational Sciences (NCATS).
